# Among all 200,000 compounds or so, about 18,000 (9%) were called active. What follows is part of a selection rich in actives, with near analogues and random picks from the rest. Unmarked numbers belong to inactive results. Rule as the data show it: active = inhibition above about 50%; inactive = the rest.
# Experiment: Leishmania major promastigote growth inhibition, primary screen (AID 1063);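 also: promastigotes grown with compound for 44 hours at 28 °C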
# Settings: Leishmania major promastigotes, resazurin fluorescence viability; at 10 µM; active compounds read high
row,Structure (SMILES),inhibition
1,Cc1ccccc1NC(=O)CN1C(=O)N/C(=C\c2cccn2-c2cccc(C(=O)O)c2)C1=O,-4.64%
2,O=C(/C=C/Sc1ncn[nH]1)c1ccc(Cl)cc1,100% (active)
3,CC1=NN(c2ccccc2)C(=O)C1C(=O)c1ccc([N+](=O)[O-])cc1 (stereo unspecified),-7.88%
4,CC1CCC(NC(=O)C2c3ccccc3C(=O)N2Cc2ccc3c(c2)OCO3)CC1 (stereo unspecified),14.7%
5,O=C(COC(=O)CNC(=O)c1ccco1)Nc1ccc(F)cc1,-2.3%
6,COc1ccccc1-c1noc(CSc2nc(C)cc(=O)[nH]2)n1,-6.37%
7,O=c1c2ccccc2nc(CSc2nnnn2-c2ccccc2)n1-c1ccccc1,-5.4%
8,CC1CC2=C(CC1/C=N/NC(N)=S)C(C)(C)CCC2 (stereo unspecified),100% (active)
9,CCCCCc1nnc(NC(=O)c2ccc(=O)n(C)n2)s1,1.57%
10,COc1cc(NC(=O)CN(C)S(=O)(=O)c2ccc3nc(C)sc3c2)cc(OC)c1,13%
11,Cn1c(=O)cc(OCCCC(=O)N2CCN(Cc3ccc4c(c3)OCO4)CC2)c2ccccc21,11.9%
12,O=C(CSc1nnc(Nc2ccccc2)s1)Nc1cccnc1Cl,66.3% (active)
13,O=c1[nH]n(-c2ccc([N+](=O)[O-])cc2)c(=O)c2ccccc12,-3.65%
14,Cc1ccc(C2NC(C(=O)O)CS2)cc1 (stereo unspecified),-9.29%
15,COC(=O)c1cc2n(n1)CCCNC2=O,-4.96%
16,COC(=O)c1ccc(NC(=O)c2ccccc2NS(=O)(=O)c2ccccc2)cc1,-3.45%
17,COc1ccc(OC)c(C2C3=C(N=c4s/c(=C\c5cccc(O)c5)c(=O)n42)c2ccccc2CC3)c1 (stereo unspecified),75.7% (active)
18,Cc1nn(-c2ccccc2)c(-n2cccc2)c1C(=O)O,-0.36%
19,COc1ccc(CCN(C(=O)COc2ccccc2)c2nc(-c3ccccc3)cs2)cc1OC,52.1% (active)
20,COc1ccccc1NC(=O)/C=C/C(=O)O,-7.02%
21,CN1CCN(S(=O)(=O)c2cccc(C(=O)O)c2)CC1,-1.21%
22,CCN1CCN(C(=O)CCN2C(=O)c3ccccc3C2=O)CC1,4.9%
23,O=C(CCCNS(=O)(=O)c1cccc2nsnc12)NCCN1CCN(c2ccccc2F)CC1,-3.45%
24,Cc1ccc(OCC(O)CN2CCN(CC(O)COc3ccc(C)cc3Cl)CC2)c(Cl)c1 (stereo unspecified),-0.86%

row,Structure (SMILES),inhibition
1,COC(=O)C1=C(C)N(C)C(=O)NC1c1ccc([N+](=O)[O-])o1 (stereo unspecified),15.2%
2,COc1ccc(C(=O)N/N=c2\oc3ccccc3cc2C(N)=O)cc1,10.2%
3,O=C(Nc1ccccc1Cl)/C(Cl)=C(\Cl)S(=O)c1ccccc1 (stereo unspecified),101% (active)
4,Cc1ccc(NC(=O)c2ccc(S(=O)(=O)NCC3CCCO3)cc2)cc1C (stereo unspecified),12.2%
5,Cc1cc(C(=O)CCl)c(C)n1CC1COc2ccccc2O1 (stereo unspecified),101% (active)
6,O=C(CNC(=O)c1cc(=O)[nH]c2ccccc12)Nc1ccc(F)c(F)c1,2%
7,COc1ccccc1N1CCN(C(=O)c2ccc(S(=O)(=O)N3CCCCC3)cc2)CC1,59.5% (active)
8,Cc1nc(CN2CCN(C(=O)CCc3nnc(Cc4c[nH]c5ccccc45)o3)CC2)cs1,0.41%
9,Cc1ccc(NC(=O)Nc2cccc(C(F)(F)F)c2)nc1,11%
10,O=C(COc1ccccc1)Nc1ccc(N2CCN(C(=O)c3cccs3)CC2)cc1,-3.12%
11,COc1ccc(C2CC(c3cccs3)Nc3nnnn32)cc1 (stereo unspecified),-4.3%
12,COc1cc(/C=N\Nc2ccc([N+](=O)[O-])cn2)ccc1OCC(=O)O,4.37%
13,CC/C(O)=C1\C(=O)CC(C)(C)CC1=NCCc1nc2ccccc2[nH]1,2.52%
14,Cc1cc(OC(=O)c2ccccc2Cl)ccc1N1C(=O)CCC1=O,-6.74%
15,CCN(C(=O)CN1CCN(Cc2ccccc2)CC1)c1c(N)n(Cc2ccccc2)c(=O)[nH]c1=O,-0.59%
16,Cc1cc(C)cc(NC(=O)CSc2ccccc2)c1,1.71%
17,COc1cc(C(=O)Nc2cc(C(F)(F)F)ccc2-n2cncn2)cc(OC)c1OC,15.4%
18,CCCCN(CC)CCNC(=O)CCNC(=O)Cn1ccc2ccccc2c1=O,0.35%
19,NS(=O)(=O)c1cccc(NC(=O)CN2CCCc3ccccc32)c1,-1.56%
20,CCCCn1c(N)c(N2CCOCC2)c(=O)n(CC(=O)NCCc2ccccc2)c1=O,1.59%
21,O=C1NCC(=O)N(Cc2ccccc2)/C1=C/c1ccccc1,-0.36%
22,CCn1c(/C=C/c2ccc([N+](=O)[O-])o2)nc2ccccc2c1=O,100% (active)
23,Cc1ccc2c(c1)C1CN(C)CCC1N2C(=S)Nc1ccc(Cl)cc1Cl (stereo unspecified),31.9%
24,COc1cccc(NC(=O)c2ccc(Cn3cc([N+](=O)[O-])cn3)o2)c1,47.4%

row,Structure (SMILES),inhibition
1,O=c1[nH]c(CCl)nc2cc(-c3ccc(Cl)cc3)sc12,96.9% (active)
2,C/C(=N\NC(=O)C(N)=O)c1ccc2c(c1)OCCO2,-3.07%
3,CCOC(=O)C1=C(CN2CCCCCC2)NC(=O)NC1c1cccc([N+](=O)[O-])c1 (stereo unspecified),10.7%
4,O=C(Nc1cccc(Cl)c1N1CCOCC1)c1ccc2c(c1)OCCO2,11.1%
5,Cc1ccccc1Nc1scc(-c2ccc(Br)cc2)[n+]1-c1ccccc1C,31%
6,O=C(C1=C[C@H](c2ccc(C(F)(F)F)cc2)C[C@H](OCc2ccc(CO)cc2)O1)N1CCN(Cc2ccccc2)CC1,25.6%
7,CSc1ncccc1C(=O)NC1CCCCCC1,-1.57%
8,CCn1c(SCC(=O)Nc2nccs2)nnc1-c1ccco1,0.22%
9,CC1CCN(c2ccc(C(=O)NCc3ccc4c(c3)OCO4)cc2[N+](=O)[O-])CC1,1.95%
10,COc1ccc(NC(=O)C(=O)NCC(=O)Nc2cccc(C(F)(F)F)c2)cc1,-4.66%
11,COc1ccccc1C(c1nnnn1C(C)(C)C)N1CCN(Cc2ccccc2)CC1 (stereo unspecified),17.2%
12,Cc1ccc(N2C(=O)C(CC(=O)Nc3cccc(F)c3)N(CCc3ccncc3)C2=O)cc1 (stereo unspecified),1.18%
13,Cc1ccc(NC(=O)C2(N3CCC3=O)CCCCC2)cc1,-5.4%
14,COc1ccccc1N1CCN(CC(=O)NCCc2ccc(S(N)(=O)=O)cc2)CC1,-5.9%
15,O=C(Nc1ccc2ccccc2c1)/C(=C\c1ccc2c(c1)OCO2)NC(=O)c1ccco1,1.7%
16,Fc1ccccc1C(c1nnnn1Cc1ccc2c(c1)OCO2)N1CCN(Cc2ccccc2)CC1 (stereo unspecified),26.7%
17,Cn1c(-c2sc3cc(C(F)(F)F)cnc3c2-c2ccccc2)n[nH]c1=S,84.1% (active)
18,CCN(CC)c1ccc2cc(C(=O)O)c(=O)oc2c1,22.2%
19,Cc1ccccc1C(OCCN(C)C)C1CCCCC1 (stereo unspecified),18.1%
20,CCN(Cc1ccccc1)S(=O)(=O)c1cc(C(=O)O)ccc1OC,-8.56%
21,Cc1c(Cc2ccccc2)c(=O)oc2cc(OCC(N)=O)ccc12,-6.96%
22,CC(C)OCC(O)CN1CCN(C(c2ccccc2)c2ccccc2)CC1 (stereo unspecified),0.57%
23,O=C(Cc1c(F)cccc1Cl)Nc1ncc([N+](=O)[O-])s1,15.8%
24,Cc1cc(OCCN2CCCC2)cc(C(C)C)c1,92.5% (active)

row,Structure (SMILES),inhibition
1,Cc1cc2cc3c(cc2nc1SCC(=O)Nc1c(C)cccc1C)CCC3,78.9% (active)
2,O=C(COc1ccccc1[N+](=O)[O-])NC1CC1,-4.5%
3,O=C(CCc1nnc(CCCCc2ccccc2)o1)NC(c1cccnc1)C(F)(F)F (stereo unspecified),11.3%
4,COC(=O)c1c(C(=O)OC)c(-c2cccc(C)c2)n2c1CS(=O)C2 (stereo unspecified),-12.1%
5,CC(C)CCN1CCN(Cc2ccc(C(F)(F)F)cc2)CC1CCO (stereo unspecified),87.1% (active)
6,CC1CCCC(NC(=O)c2cccc(N3CCCC3=O)c2)C1C (stereo unspecified),-7.83%
7,CCCCn1c(=S)[nH]c2ccccc2c1=O,-2.23%
8,OCC1(CCc2ccccc2)CCN(Cc2ccc3nsnc3c2)CC1,88.2% (active)
9,O=C(C(Cc1ccccc1)n1cccc1)N1CCN(C2CCCCC2)CC1 (stereo unspecified),83% (active)
10,COc1ccc(OC)c(C(=O)c2ccc(C(=O)O)cc2)c1,-2.29%
11,CCOc1ccc2nc(/N=C/c3nc(-c4ccccc4)oc3O)sc2c1,54.2% (active)
12,O=C(NCCc1ccccc1)C1CCN(S(=O)(=O)c2ccc(Br)s2)CC1,-1.73%
13,COC(=O)C1=C(C(=O)OC)C(c2cc([N+](=O)[O-])ccc2O)c2sc(=O)[nH]c2S1 (stereo unspecified),-11.4%
14,CCCCCCCCc1c(O)nc(-n2[nH]c(C)c(CCO)c2=O)[nH]c1=O,-4.27%
15,CC(=O)c1cccc(-n2nnnc2SCC(=O)NNC(=O)C2CCCCC2)c1,-7.09%
16,O=C(Nc1ccc([N+](=O)[O-])cc1)C1CC12CCC2 (stereo unspecified),2.36%
17,CC(=O)Nc1ccc(/C=N/NC(=O)c2cccs2)cc1,-2.65%
18,Cc1ccc(N(CC(O)CN2CCCC2)S(=O)(=O)c2ccccc2)cc1 (stereo unspecified),60.2% (active)
19,Cc1noc(C)c1CCC(=O)O,-0.11%
20,COc1ccc(-n2cc(CNC3CCOCC3)c(-c3cccc(F)c3)n2)cc1,31.6%
21,Cc1cccc(NC(=O)c2nnn(-c3cccc(C(F)(F)F)c3)c2N)c1,3.89%
22,Cc1ccnc(NC(=O)c2ccco2)n1,-6.16%
23,Cc1ccc(-n2c(SCC(=O)Nc3ncc(Cl)cc3Cl)nc3ccccc32)cc1,89.5% (active)
24,CCc1ccc(C(=O)OCC(=O)NCC(F)(F)F)cc1,4.83%

# — PubChem BioAssay AID1063 (University of Pittsburgh Molecular Library Screening Center, 2008)
